Calls of active or inactive are those of the source. Calls follow the shape of the dose curve; as a rule, active = well fitted curve in the direction sought with a large enough effect; inactive = no such curve, though single readings can be large or run the other way.
molecular target: Pyruvate kinase PKM (Homo sapiens) (UniProt P14618); assay: Secondary Concentration-Response Assay for Activators of Human Muscle isoform 1 Pyruvate Kinase: for Probe SAR; conditions: purified hPK-M1, ATP production, Kinase-Glo luminescence
From the text: NIH Chemical Genomics Center [NCGC]
Matthew G. Vander Heiden, M.D., Ph.D. [Harvard Medical School, 77 Avenue Louis Pasteur, Boston, MA 02115]
Human pyruvate kinase […] (hPK-M1) enzyme was supplied as a highly purified (>95% pure) preparation from Harvard Medical School and assayed for its ability to generate ATP from ADP using phosphoenolpyruvate (PEP) as a substrate. ATP generation was detected in a coupled reaction by luciferase-mediated luminescence, an ATP-dependent process. Pyruvate kinase substrates, PEP and ADP, were present in the assay at Km and approximately 10-fold below Km respectively. The enzyme was assayed at an intermediate level of activity to screen for both inhibitors and activators.
NCGC Assay Protocol Summary for M1-isoform:
Three uL of substrate mix (at r.t.) in assay buffer (50 mM Imidazole pH7.2, 50 mM KCl, 7 mM MgCl2, 0.01% Tween 20, 0.05% BSA) was dispensed into white solid bottom 1,536 well microtiter plates so that the final concentrations of substrates in the assay were 0.1 mM ADP and 0.5 mM PEP. 23 nL of compound were delivered by a pin tool and 1 uL of enzyme mix (final concentration of 1 nM) in assay buffer (4 degree Celsius) was added. Plates were incubated at room temperature for 1 hour. Two uL of detection mix (Kinase-Glo, Promega; at 4 degree Celsius protected from light) was added and luminescence read by a ViewLux (Perkin Elmer) at 1 second exposure/plate. Data were normalized to the uninhibited (row 31). Additionally, a no enzyme and 5-fold enzyme control was dispensed in row 32, split equally between the two conditions.

Pyruvate kinase PKM (Homo sapiens), sequence (P14618 whole entry, looked up, canonical isoform): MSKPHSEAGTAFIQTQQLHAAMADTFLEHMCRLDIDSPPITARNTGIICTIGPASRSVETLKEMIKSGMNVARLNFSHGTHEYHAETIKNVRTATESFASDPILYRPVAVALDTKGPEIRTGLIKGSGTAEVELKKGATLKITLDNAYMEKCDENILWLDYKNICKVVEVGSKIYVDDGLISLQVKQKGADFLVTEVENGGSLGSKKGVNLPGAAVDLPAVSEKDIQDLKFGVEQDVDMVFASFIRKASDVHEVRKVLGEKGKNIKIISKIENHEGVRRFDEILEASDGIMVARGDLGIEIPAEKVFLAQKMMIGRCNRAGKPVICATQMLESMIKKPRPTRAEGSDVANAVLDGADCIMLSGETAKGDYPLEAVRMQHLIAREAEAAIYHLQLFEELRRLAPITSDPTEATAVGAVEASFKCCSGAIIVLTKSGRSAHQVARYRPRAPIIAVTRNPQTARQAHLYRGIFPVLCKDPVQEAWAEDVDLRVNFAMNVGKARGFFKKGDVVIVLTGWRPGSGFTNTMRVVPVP

Max response, inactive:
Cc1ccc(Cl)cc1NS(=O)(=O)c1cc2c(cc1F)NC(=O)CC2 -4.17%, Cc1c(Cl)cccc1NS(=O)(=O)c1cc2c(cc1F)NC(=O)CC2 0.151%, O=C1CCc2cc(S(=O)(=O)Nc3cccc(B(O)O)c3)ccc2N1 -3.5%, Cc1cc2c(s1)c1cnn(Cc3ccccc3F)c(=O)c1n2C -9.51%, COc1cccc(Cn2ncc3c4sc(S(C)=O)cc4n(C)c3c2=O)c1 (stereo not given) 3.1%, Cc1ccc(NS(=O)(=O)c2cc3c(cc2N2CCC2)NC(=O)CC3)cc1C -7.63%, CNc1cccc(S(=O)(=O)N2CCCN(S(=O)(=O)c3ccc4c(c3)OCCO4)CC2)c1 3.54%, Cc1ccc(NS(=O)(=O)c2cc3c(cc2Cl)NC(=O)C3)cc1C 2.96%, N#Cc1cccc(NS(=O)(=O)c2ccc3c(c2)CCC(=O)N3)c1 -2.21%, Cc1cc(NS(=O)(=O)c2ccc3c(c2)CCC(=O)N3)ccc1Cl -0.197%, O=C1CCc2cc([S+](=O)([O-])NC3CCOCC3)ccc2N1 -5.17%, CSc1cc2c(s1)c1cnn(Cc3cccc(N)c3)c(=O)c1n2C 7.82%, Cc1ccc(NS(=O)(=O)c2ccc3c(c2)CC(=O)N3)cc1C 23.4%, Cc1ccc(NS(=O)(=O)c2ccc3c(c2)N(C)C(=O)CO3)cc1C 1.15%, Cc1ccc(NS(=O)(=O)c2ccc3c(c2)C(Cl)(Cl)C(=O)N3)cc1C 0.115%, Cc1ccc(NS(=O)(=O)c2cc3c(cc2Cl)CCC(=O)N3)cc1Cl 4.8%, O=C1CCc2cc(S(=O)(=O)Nc3ccc(F)c(Cl)c3)ccc2N1 -1.6%, O=C1CCc2cc(S(=O)(=O)Nc3ccc4ncccc4c3)ccc2N1 -1.75%, Cc1ccc(NS(=O)(=O)c2ccc3c(c2)CCC(=O)N3)cc1Cl 8.72%, Cc1ccc(Cl)cc1NS(=O)(=O)c1cc2c(cc1Cl)CCC(=O)N2 1.5%, CC(=O)N1c2ccc(S(=O)(=O)Nc3ccc(C)c(C)c3)cc2CC1C (stereo not given) 13.1%, O=C1CCc2cc(S(=O)(=O)Nc3cccc(Br)c3)ccc2N1 -2.97%, Cc1ccc(NS(=O)(=O)c2cc3c(cc2N(C)C)CCC(=O)N3)cc1C -0.287%, Cc1ccc(NS(=O)(=O)c2cc3c(cc2C)OCC(=O)N3)cc1C 2.47%, Cc1ccc(NS(=O)(=O)c2cc3c(cc2F)NC(=O)CC3)cc1Cl 4.95%, Cc1ccc(NS(=O)(=O)c2ccc3c(c2)CCC(=O)N3)cc1C -6.39%, Cc1ccc(N(C)S(=O)(=O)c2ccc3c(c2)CCC(=O)N3)cc1C 0.78%, N#Cc1ccc(NS(=O)(=O)c2ccc3c(c2)CCC(=O)N3)cc1 5.23%, CNc1cc2c(cc1S(=O)(=O)Nc1ccc(C)c(C)c1)CCC(=O)N2 -0.656%, O=C1CCc2cc(Cl)c(S(=O)(=O)Nc3ccc(Cl)c(Cl)c3)cc2N1 1.66%, Cc1cc(NS(=O)(=O)c2ccc3c(c2)CCC(=O)N3)ccc1F 2.58%, CCNc1cccc(S(=O)(=O)N2CCCN(S(=O)(=O)c3ccc4c(c3)OCCO4)CC2)c1 8.55%, O=S(=O)(c1ccc2c(c1)OCCO2)N1CCN(S(=O)(=O)c2c(F)cccc2F)CC1 -8.27%, O=C1CCc2cc(S(=O)(=O)Nc3ccc(Cl)c(Cl)c3)c(F)cc2N1 2.68%, O=C1CCc2cc([S+](=O)([O-])Nc3ccc(N[S+](=O)([O-])c4ccc5c(c4)CCC(=O)N5)cc3)ccc2N1 -0.299%, Cc1ccc(N[S+](=O)([O-])c2cc3c(cc2CCc2ccccc2)NC(=O)CO3)cc1C -3.27%, COc1cccc(Cn2ncc3c4sc(SC)cc4n(C)c3c2=O)c1 13.2%, O=C1CCc2cc(S(=O)(=O)Nc3ccc4c(c3)CCC4)ccc2N1 -1.18%, Cc1c(Cl)cccc1NS(=O)(=O)c1cc2c(cc1Cl)CCC(=O)N2 0.521%, Cc1ccc(NS(=O)(=O)c2ccc3c(c2)CCC(=O)N3)cc1F 0.0639%
